Screens (PubChem)
Shown are actives, neighbours in structure and some others; about 0.61% of the full set was active somewhere.
Mtb hypoxia rep = Mtb hypoxia fluorescent reporter inhibition | 300,000 tested, 0.1% active | AID 1159583 | M. tuberculosis hypoxia-regulated fluorescent reporter, fluorescence | fluorescence inhibition, % (test concentration not listed); in the data active means fluorescence inhibition mostly above about 23%, no sharp cut-off; inactive means mostly below about 17%
Mtb betalactam = beta-lactam sensitization of Mtb H37Rv; M. tuberculosis H37Rv growth with meropenem, percent inhibition; inhibition, % at 25 µM; 330,000 tested, 0.27% active; AID 434955; call rule not given here;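 further: growth measured after seven days incubation then overnight dye step; 0% = bacteria only wells and 100% = bacteria with antibiotic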
RN4220 kill = S. aureus RN4220 growth inhibition; OD600, 16 h; inhibition, % (concentration not given with the values); 330,000 tested, 0.33% active; AID 1259311; in the data active means inhibition above about 85%;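 further: plate controls were untreated cells for no effect and reference antibiotic for full effect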
ugtP null kill = kills S. aureus RN4220 lacking UgtP. growth inhibition, % (concentration not given with the values). AID 1259309. 330,000 tested, 0.54% active. S. aureus RN4220 ugtP deletion, OD600 growth, 16 h; in the data active means growth inhibition above about 68%;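 further: plate controls were untreated wells for no effect and antibiotic for full effect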
Active calls of the source: *; ? = inconclusive; / = no result given; + = active, no number.

SMILES	Mtb hypoxia rep	Mtb betalactam	RN4220 kill	ugtP null kill
CCCN(CC(=O)Nc1cc(Cl)cc(Cl)c1)CC(=O)Nc1ccc(F)c(F)c1F	12	7	89*	91*
O=S(=O)(NN=Cc1ccc(Cl)cc1)c1ccc(Cc2ncc(C(F)(F)F)cc2Cl)s1	/	/	7	-25
CC1COc2c(N3CCN(C)CC3)c(F)cc3c(=O)c(C(=O)O)cn1c23 (configuration not stated)	/	100	100*	99*
Cc1ccc(C(=O)COc2ccccc2-c2ccccc2)cc1	12	93	-2	86*
Cc1cccc(Oc2cc([N+](=O)[O-])cc3c2C(=O)Nc2ccccc2O3)c1	1	-5	98*	97*
Oc1ccc(-c2csc(-c3c[nH]c4ccccc34)n2)c(O)c1	0	71	-3	-37
O=C(Oc1c(Cl)cc(Cl)c2cccnc12)c1cccc([N+](=O)[O-])c1	-3	98	97*	97*
CCOc1c(Br)cc(C=NNC(=O)c2ccccc2)cc1OC	-5	/	-1	10
CCCCCCn1c(=O)c(C(=O)Nc2cnccn2)c(O)c2ccccc21	/	100	35	92*
Cc1ccc(Nc2c(-c3ccccn3)nc3ccc(C)cn23)cc1	/	98	100*	95*
COc1ccc(C(=O)NNC(=S)NC(=O)c2ccc(F)cc2)cc1Br	-1	95	81	85*
Cc1ccc(S(=O)(=O)N2CCOCC2)cc1C(=O)OCC(=O)NCc1ccccc1	-1	0	1	10
Cc1cc(C)n(N=Cc2cc([N+](=O)[O-])ccc2O)c(=O)c1	-2	/	89*	76
COc1ccc(S(=O)(=O)N2CCN(C(=O)C3CC(=O)N(c4ccccc4F)C3)CC2)cc1OC (configuration not stated)	31*	/	3	2
Clc1ccc2c(c1)c1cc(Cl)ccc1n2CN1CCOCC1	1	7	62	84*
O=C1NC(=S)SC1=Cc1ccccc1Br	21	/	100*	100*
N#Cc1ccc(C=NNC(=O)c2cc(-c3cccs3)nc3ccccc23)cc1	4	/	-6	-3
O=c1c2ccccc2nc(/C=C/c2ccc([N+](=O)[O-])o2)n1-c1ccc(O)cc1	5	/	99*	100*
CC1CN=C(N(C)C)N1CCCC1CCCCC1 (configuration not stated)	25	/	7	9
O=C(C1=CC(c2ccc(C(F)(F)F)cc2)CC(OCc2ccc(CO)cc2)O1)N1CCN(Cc2ccc3c(c2)OCO3)CC1 (configuration not stated)	18	/	15	12
COc1ccc(Cl)cc1C(=O)NNC(=S)NC(=O)c1cc(-c2ccc(Cl)cc2)nc2ccccc12	/	96	115*	57
Fc1ccc(CSc2ncnc3sc4c(c23)CCCC4)cc1	2	36	8	83*
CC(C)C[C@@H]1CN=C(N)N1C[C@@H]1CCCN1C[C@H](C)N1C[C@@H](Cc2ccccc2)N(CCCC2CCCC2)C1=N	/	99	/	/
O=C(Cn1nc2ccccc2n1)N/N=C/c1cc([N+](=O)[O-])ccc1O	/	8	/	/
CCCCC(=O)NC(=S)Nc1cc([N+](=O)[O-])ccc1OC	10	93	82	+
SMILES	Mtb hypoxia rep	Mtb betalactam	RN4220 kill	ugtP null kill
Cc1nnc(NCc2ccncc2)c2ccccc12	-20	33	3	-6
Cc1cccc(-n2cnc(C(=O)NN=Cc3ccc(Br)cc3)c2)n1	/	/	6	-4
CCCCn1c(=O)[nH]c(=O)c2c1nc(-c1ccc(CC)c([N+](=O)[O-])c1)n2C	3	0	2	-68
CCOc1ccc(NC(=O)c2ccc(NC(=O)c3cn4c5c(c(N6CCN(C)CC6)c(F)cc5c3=O)OCC4C)cc2)cc1 (configuration not stated)	/	/	98*	98*
C(=C\c1nc(N2CCCC2)c2ccccc2n1)/c1ccccc1	45*	98	14	-2
COC(=O)c1ccc2c(=O)n(-c3ccccc3F)c(=S)[nH]c2c1	14	-6	88	+
COC(=O)C1=CC(C(=O)OC)C2C3=C(C(=O)C2(C)C)C(c2ccccc2)C2C(=O)N(C)C(=O)C2C3C1 (configuration not stated)	-3	/	-2	-2
CCCCCCCCCCS(=O)(=O)N/N=C/c1ccccc1OC	/	0	/	/
CC(=O)c1ccc(-n2nncc2C(C)(C)C)cc1	-12	5	-1	-5
Cc1cc(C)c2sc(N(CCCN(C)C)C(=O)c3ccc(S(=O)(=O)N(C)C4CCCCC4)cc3)nc2c1	38*	99	-1	-16
CCCCCCCCOC(=O)C[N+](C)(C)C/C=C(/C)Cl	3	6	2	6
CCSc1nc(C2CC2)cc(-c2cccs2)c1C#N	6	11	8	93*
CC/C(=C\C=C\[C@@H]1C=C[C@@H]2CCC[C@H]2[C@@H]1C(=O)c1ccc[nH]1)[C@@H]1O[C@@H]([C@@H](C)C(=O)O)CC[C@@H]1C	10	-3	100*	99*
COc1cccc(C=NNC(=O)c2cccc3ccccc23)c1	2	/	-1	-4
CC(=O)OCC1=C(C(=O)O)N2C(=O)C(NC(=O)CC(C)c3ccccc3)C2SC1 (configuration not stated)	/	10	100*	94*
COc1ccc(/C=C2\SC(=S)N(NS(=O)(=O)c3ccc(C)cc3)C2=O)c(OC)c1	/	-8	/	/
S=C(NNc1ccnc2cc(Cl)ccc12)Nc1ccc(Cl)cc1Cl	13	90	90*	6
CCOc1ccccc1OCCCC(=O)Nc1cccc(S(=O)(=O)N2CCOCC2)c1	26*	5	0	3
Cc1cc(N2C(=O)C(O)=C(C(=O)c3ccco3)C2c2cccc(Cl)c2)no1 (configuration not stated)	-8	-1	96*	92*
O=C(Nc1nnc(-c2ccccc2)o1)c1cc(Cl)sc1Cl	/	87	/	/
CC(=NNC(=O)c1ccco1)c1ccc(NC(=O)c2cccs2)cc1	10	/	2	6
Cc1c(CC(=O)N[C@@H](C)C(=O)O)c(=O)oc2cc3occ(-c4ccccc4)c3cc12	10	5	3	7
CCCCCC[N+](C)(C)CCSSCC[N+](C)(C)CCCCCC	8	-10	-2	-2
CC(C)CC(NC(=O)c1nc[nH]c1C(=O)N(C)Cc1ccccc1)C(=O)OCc1ccccc1 (configuration not stated)	5	/	2	-15
CC#CC[N+](C)(C)CCCCCCCCCCCC	23	/	100*	100*
SMILES	Mtb hypoxia rep	Mtb betalactam	RN4220 kill	ugtP null kill
CC(=O)Nc1ccc2nc(NC(=O)c3ccco3)sc2c1	-10	4	5	0
CCOc1ccc(C=NNC(=O)c2ccccc2Cl)cc1CN1CC2CC(C1)c1cccc(=O)n1C2 (configuration not stated)	-6	/	2	-1
CCC[C@@H]1C[C@@H](C(=O)NC(C(C)Cl)[C@H]2O[C@H](SC)[C@H](O)[C@@H](O)[C@H]2O)N(C)C1 (some centres not stated)	/	78	/	/
COc1cc(C#Cc2c(-c3cncn3C)n(C)c3ccc(Br)cc23)cc(OC)c1	-2	100	99*	99*
CCOc1ccccc1C=NNc1nc2c(N)ncnc2n1[C@H]1O[C@@H](CO)[C@H](O)[C@@H]1O	0	/	5	8
O=c1c2nncn2c2cc(C(F)(F)F)ccc2n1CCNc1ncc(C(F)(F)F)cc1Cl	12	-1	-1	4
COc1ccc(C(=O)NC(=S)Nc2ccc(N3CCOCC3)cc2)cc1Cl	18	99	-3	99*
